# Measurements: ChEMBL document CHEMBL3433997, “St. Jude Leishmania screening dataset” (2016)
# How the values were obtained:
# Assay type in all cases: functional
# [1] = target: Solute carrier family 2, facilitated glucose transporter member 1 (Homo sapiens) (UniProt P11166); experiment: ST_JUDE_LEISH: Cytotoxicity at 2uM final concentration against transgenic Leishmania Mexicana promastigotes LmGLUT1 that are glucose transport deficient and complemented with the human glucose transporter GLUT1. Activity is measured by DNA content using SYBR green in vitro
# [2] = target: Hexose transporter 1 (Plasmodium falciparum) (UniProt O97467); experiment: ST_JUDE_LEISH: Cytotoxicity at 2uM final concentration against transgenic Leishmania Mexicana promastigotes LmPfHT that are glucose transport deficient and complemented with the Plasmodium falciparum hexose transporter. Activity is measured by DNA content using SYBR green in vitro
# [3] = target: Glucose transporter (Leishmania mexicana) (UniProt O61059); experiment: ST_JUDE_LEISH: Cytotoxicity at 2uM final concentration against transgenic Leishmania Mexicana promastigotes LmGT2 that are glucose transport deficient and complemented with the L. Mexicana glucose transporter 2. Activity is measured by DNA content using SYBR green in vitro
# Sequence of Solute carrier family 2, facilitated glucose transporter member 1 (Homo sapiens) (P11166 whole entry): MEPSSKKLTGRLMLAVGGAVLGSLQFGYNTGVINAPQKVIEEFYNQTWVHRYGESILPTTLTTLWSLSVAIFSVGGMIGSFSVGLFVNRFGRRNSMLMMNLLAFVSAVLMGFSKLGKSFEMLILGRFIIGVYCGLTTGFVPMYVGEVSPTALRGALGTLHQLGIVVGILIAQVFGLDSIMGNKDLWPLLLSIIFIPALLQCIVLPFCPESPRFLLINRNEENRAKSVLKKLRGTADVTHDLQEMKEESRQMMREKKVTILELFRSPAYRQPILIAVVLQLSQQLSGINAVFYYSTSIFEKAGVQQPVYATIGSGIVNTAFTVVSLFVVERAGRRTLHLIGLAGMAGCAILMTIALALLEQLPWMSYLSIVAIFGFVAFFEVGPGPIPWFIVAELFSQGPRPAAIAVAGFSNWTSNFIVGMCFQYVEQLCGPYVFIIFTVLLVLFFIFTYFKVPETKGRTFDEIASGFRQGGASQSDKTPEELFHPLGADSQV
SMILES,inhibition [1] [%],inhibition [2] [%],inhibition [3] [%]
CCCOc1ccccc1-c1nc2[nH]c3c(c2c(=O)[nH]1)CCN(C)C3,-1.19,-0.54,-1.12
CN(C)c1cccc2c1nc(-c1ccc3c(c1)CCO3)n2CCNCc1ccccc1,11.7,8.56,5.57
CCC[C@@H]([C@@H](CC1CCCCC1)C(=O)N[C@@H](CCOC(=O)NCC)C(=O)Nc1nccs1)N(O)C=O,8.61,10.3,9.7
O=C(N[C@@H](Cc1ccccc1)[C@H](O)CNC1CCc2ccccc2C1)c1cc(C2CCCC2)cc(N2CCCC2=O)c1 (stereo partly drawn),-3.59,2.21,-4.47
CCCc1cc(N2CCC(c3ccccc3)(N3CCCCC3)CC2)nc(Nc2ccc(OC)cc2)n1,15.7,16.5,6.08
CN1CCN(CCCNc2ncc3c(-c4ccc(NC(=O)Nc5cc(C(F)(F)F)ccc5F)c(F)c4)nn(C)c3n2)CC1,-0.98,-3.33,7.86
Cc1cc(=O)oc2c1ccc1oc(C(O)c3ccc(Cl)cc3)c(C)c12 (stereo not drawn),-0.12,0.59,-1.6
O=C(Nc1ccccc1O)C1CCN(c2ncnc3cc(-c4ccc(F)cc4)sc23)CC1,1.73,2.48,-2.46
O=C(Nc1ccnc(N2CCCN(Cc3cccc(O)c3)CC2)c1)c1ccc(F)cc1,2.79,0.77,4.83
Cc1ccc(Nc2nc(C)cc(NC3CC3)n2)cc1,8.73,6.75,7
CCc1cc2c3c(N)nc(N)nc3ccc2n1CC,40.4,58,39.4
N=C(N)Nc1nc(-c2ccc(NC(=O)Nc3cccc(-c4csc(NC(=N)N)n4)c3)cc2)cs1,-0.61,0,-0.17
CC(C)c1nc(N2CCN(C(=S)NCc3ccccc3)CC2)c(C#N)c2c1COC(C)(C)C2,-0.1,0.47,0.22
CN1CCN(c2ccnc3ccc(NC(=O)Nc4ccc(-c5ccncc5)c(C#N)c4)cc23)CC1,-0.68,-2.42,-2.77
CSc1nc2nc(C)c(Cc3cccc(F)c3)c(C)n2n1,-1.07,-0.45,0.34
CCN(C)CCCn1c(N(C)C)nc2cc(-n3cnc4cc(-c5ccc(Cl)cc5)sc4c3=O)ccc21,8.73,10.9,3.62
